Here are results for 7 compounds from PubChem BioAssay (EPA / NIEHS).

Assay [1] concerns the target CCAAT/enhancer-binding protein beta (Homo sapiens) (UniProt P17676). Description: ATG_C_EBP_CIS: Attagene CIS-FACTORIAL HepG2 Assay for human CCAAT/Enhancer Binding Protein (C/EBP) beta (AID 2282927). The following applies: HepG2 Attagene cis-factorial transcription factor reporter; actives raise or lower the signal. The essentials:
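Following a 24 h incubation with test chemical, transfected HepG2 cells yielded RNA whose reporter transcripts were quantified by RT-PCR and fluorescent capillary electrophoresis, with DMSO serving as baseline for bidirectional fitting.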

The nature of assay [2]: ATG_DR4_LXR_CIS: Attagene CIS-FACTORIAL HepG2 Assay for human Liver X Receptor (LXR), DR4 submotif (AID 2282929). The following applies: HepG2 Attagene DR4 cis-reporter, mRNA transcription; actives raise or lower the signal. A digest of the protocol:
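After transient transfection with multiplexed cis-promoter reporter units, HepG2 cells received test chemicals for 24 h. Reporter mRNA induction, detected by fluorescence after RT-PCR and capillary electrophoresis, was scored relative to DMSO.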

A short description of assay [3]: ATG_AP_2_CIS: Attagene CIS-FACTORIAL HepG2 Assay for human Activator Protein 2 (AP-2) (AID 2282932). The following applies: HepG2 AP-2 cis-reporter, Attagene transcription factor profiling; actives raise or lower the signal. A digest of the protocol: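 Bidirectional curve fitting against DMSO was applied to reporter mRNA signals from HepG2 cells 24 h after dosing. Cis-promoter reporter units, transiently transfected, were read by RT-PCR plus capillary electrophoresis.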

Assay [4] deals with Transcription factor E2F1 (Homo sapiens) (UniProt Q01094). Description: ATG_E2F_CIS: Attagene CIS-FACTORIAL HepG2 Assay for human E2F Transcription Factor 1 (AID 2282935). The following applies: HepG2 Attagene cis-reporter, E2F reporter RNA transcripts; actives raise or lower the signal. The essentials: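 Multiplexed cis-reporter assay: HepG2, transient transfection, 24 h dosing, mRNA quantitation by labeled RT-PCR and CE.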

The nature of assay [5]: ATG_E_Box_CIS: Attagene CIS-FACTORIAL HepG2 Assay for human Enhancer Box (E-box) (AID 2282936). The following applies: HepG2 E-box cis-reporter transcription, actives raise or lower the signal. A digest of the protocol: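 Multiplexed CIS reporter system in transiently transfected HepG2 cells measures native transcription factor activity. Reporter RNA after 24 h exposure is profiled by RT-PCR-capillary electrophoresis.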

The nature of assay [6]: ATG_M_19_CIS: Attagene CIS-FACTORIAL HepG2 Assay for M19 Transcription Factor (Internal Marker) (AID 2282939). The following applies: HepG2 Attagene CIS-FACTORIAL M19 internal marker reporter; actives raise or lower the signal. A digest of the protocol:
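Signals come from fluorescence of labelled reporter-specific PCR fragments resolved by capillary electrophoresis, following 24 h treatment of HepG2 cells transfected with cis-promoter reporter units; activity was fitted in both directions relative to DMSO.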

Assay [7] can be described thus: ATG_GLI_CIS: Attagene CIS-FACTORIAL HepG2 Assay for human Zinc Finger Protein GLI1 (AID 2282945). The settings on record: HepG2, Attagene cis-factorial reporter mRNA, GLI element; actives raise or lower the signal. The essentials:
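HepG2 cells transiently transfected with cis-promoter multiplexed reporter units report endogenous transcription factor activity. After 24 h chemical exposure, reporter mRNA was quantified by RT-PCR, 6-FAM labelling, HpaI digestion and capillary electrophoresis, with bidirectional fitting against DMSO.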

A short description of assay [8]: ATG_ISRE_CIS: Attagene CIS-FACTORIAL HepG2 Assay for human Interferon Regulatory Factor 1 (IRF1) binding to an Interferon-Stimulated Response Element (ISRE) (AID 2282948). The following applies: HepG2 ISRE cis-reporter (Attagene), mRNA transcription readout; actives raise or lower the signal. A digest of the protocol:
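Transfected HepG2 (multiple reporter transcription units, cis elements) dosed 24 h. RNA → oligo(dT) RT → PCR → 6-FAM primer extension → HpaI → CE. DMSO = negative control/baseline.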

A short description of assay [9]: ATG_M_32_CIS: Attagene CIS-FACTORIAL HepG2 Assay for M32 Transcription Factor (Internal Marker) (AID 2282949).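 Also: background control marker of the multiplexed CIS panel rather than a real target.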 The settings on record: HepG2 Attagene cis-factorial M32 reporter, mRNA; actives raise or lower the signal. The essentials:
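Fluorescent capillary electrophoresis peaks of HpaI-digested, FAM-labelled RT-PCR reporter products give the signal. Source: transiently transfected human liver HepG2 cells, 24 h after chemical dosing; bidirectional fitting against DMSO.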

The nature of assay [10]: ATG_PXRE_CIS: Attagene CIS-FACTORIAL HepG2 Assay for human Pregnane X Receptor Element (PXRE) (AID 2282957). The following applies: HepG2 Attagene CIS-FACTORIAL PXRE reporter, mRNA; actives raise or lower the signal. A digest of the protocol: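 Cis-element reporter mRNA in human hepatoma HepG2 cells is measured 24 h post-dosing by RT-PCR, primer-extension labeling and capillary electrophoresis; gain or loss of signal is fitted relative to DMSO.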

Assay [11] in a line: ATG_Sox_CIS: Attagene CIS-FACTORIAL HepG2 Assay for human SRY-box transcription factor (SOX) (AID 2282960). The settings on record: HepG2 Attagene cis-factorial SOX reporter, mRNA; actives raise or lower the signal. A digest of the protocol:
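Using transiently transfected HepG2 cells, reporter transcription driven by cis elements was assessed 24 h after dosing. Signal was fluorescence of capillary-separated RT-PCR products, with DMSO defining baseline activity.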

The target in assay [12] is Transcription factor Sp1 (Homo sapiens) (UniProt P08047). Description: ATG_Sp1_CIS: Attagene CIS-FACTORIAL HepG2 Assay for human Specificity Protein 1 (Sp1) (AID 2282961). The following applies: HepG2 Sp1 cis-reporter transcription, actives raise or lower the signal. A digest of the protocol: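 After transient transfection of HepG2 cells with cis-promoter reporter units and 24 h chemical treatment, reporter transcripts were quantified by RT-PCR and capillary electrophoresis fluorescence. Gain- and loss-of-signal fitted against DMSO.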

For assay [13], the target named is Signal transducer and activator of transcription 3 (Homo sapiens) (UniProt P40763). As to the kind of experiment: ATG_STAT3_CIS: Attagene CIS-FACTORIAL HepG2 Assay for human Signal Transducer and Activator of Transcription 3 (STAT3) (AID 2282963). The settings on record: HepG2, Attagene cis-factorial STAT3 reporter transcription; actives raise or lower the signal. The essentials:
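Transcript-level reporter assay. HepG2 transient MRTU transfection, 24 h exposure, fluorescence detection after RT-PCR and CE; DMSO baseline.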

Assay [14] can be described thus: ATG_TA_CIS: Attagene CIS-FACTORIAL HepG2 Assay for human TA Basal Promoter (AID 2282964). The settings on record: HepG2 Attagene CIS-factorial TA basal promoter reporter; actives raise or lower the signal. The essentials:
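Fluorescence from labelled RT-PCR reporter fragments, separated by capillary electrophoresis, gives the signal. Cells: HepG2 transiently carrying multiple reporter units, 24 h chemical dosing. Gain or loss relative to DMSO.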

Assay [15] is described as follows: ATG_TCF_b_cat_CIS: Attagene CIS-FACTORIAL HepG2 Assay for human T-Cell-Factor with beta-catenin (TCF/b-cat) (AID 2282965). The settings on record: HepG2 TCF/beta-catenin cis-reporter transcription, actives raise or lower the signal. The essentials: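 Using capillary electrophoresis as the read-out, labelled reporter cDNA fragments from transiently transfected HepG2 were sized and quantified. Exposure lasted 24 hours; activity in either direction was referenced to DMSO.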

Assay [16] is described as follows: ATG_TAL_CIS: Attagene CIS-FACTORIAL HepG2 Assay for human TAL Basal Promoter (AID 2282966).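 Also: background control endpoint measuring basal TAL promoter reporter mRNA not a specific factor.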 The following applies: HepG2 Attagene cis-factorial TAL promoter reporter; actives raise or lower the signal. The essentials:
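In this cell-based multiplex, HepG2 liver cells bearing cis-promoter reporter constructs are dosed for 24 hours. Total RNA is reverse-transcribed and amplified, labelled fragments are sized by capillary electrophoresis, and signal changes are fitted bidirectionally versus DMSO.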

In assay [17] the target is X-box-binding protein 1 (Homo sapiens) (UniProt P17861). As to the kind of experiment: ATG_Xbp1_CIS: Attagene CIS-FACTORIAL HepG2 Assay for human X-box Binding Protein 1 (XBP1) (AID 2282972). The settings on record: HepG2 XBP1 cis-element reporter, Attagene multiplex; actives raise or lower the signal. The essentials: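 HepG2, transient MRTU transfection (cis-promoter driven), 24 h compound exposure. Total RNA → oligo(dT) RT → PCR → 6-FAM labeling → HpaI cut → CE. Bidirectional fit vs DMSO.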

Assay [18] concerns the target Transcriptional activator Myb (Homo sapiens) (UniProt P10242). Description: ATG_Myb_CIS: Attagene CIS-FACTORIAL HepG2 Assay for human Myeloblastosis (Myb) Proto-Oncogene Transcription Factor (AID 2282986). The settings on record: HepG2 Attagene CIS-FACTORIAL Myb reporter transcription; actives raise or lower the signal. A digest of the protocol:
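Multiplexed cis-reporter system in HepG2: transient transfection, 24 h treatment, mRNA readout by RT-PCR and capillary electrophoresis. Both increases and decreases are scored versus DMSO negative control.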

Assay [19] has as its target Myc proto-oncogene protein (Homo sapiens) (UniProt P01106). As to the kind of experiment: ATG_Myc_CIS: Attagene CIS-FACTORIAL HepG2 Assay for human Myelocytomatosis (Myc) Proto-Oncogene Transcription Factor (AID 2282990). The following applies: HepG2, Attagene cis-reporter transcription factor activity; actives raise or lower the signal. A digest of the protocol: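 Multiplexed cis-reporter transcription in HepG2 cells after 24 h chemical treatment. Reporter mRNA measured by RT-PCR and capillary electrophoresis fluorescence; activity fitted bidirectionally against DMSO control.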

Assay [20] is described as follows: ATG_Oct_MLP_CIS: Attagene CIS-FACTORIAL HepG2 Assay for human Octamer-Binding Transcription Factor (Oct) (AID 2282993). The following applies: HepG2 Attagene cis-factorial Oct reporter, mRNA; actives raise or lower the signal. A digest of the protocol: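 HepG2, transient MRTU transfection, cis promoter elements; 24 h dosing; RT-PCR/CE fluorescence read-out of reporter mRNA; fit both directions vs DMSO.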

Each structure is given as a SMILES string. The source made the active and inactive calls. The calls were made as follows: active = hit-call score of the fitted dose curve at least 0.9, where 1 is the maximum; inactive = score below 0.9.

Sequence of CCAAT/enhancer-binding protein beta (Homo sapiens) (P17676 whole entry, looked up): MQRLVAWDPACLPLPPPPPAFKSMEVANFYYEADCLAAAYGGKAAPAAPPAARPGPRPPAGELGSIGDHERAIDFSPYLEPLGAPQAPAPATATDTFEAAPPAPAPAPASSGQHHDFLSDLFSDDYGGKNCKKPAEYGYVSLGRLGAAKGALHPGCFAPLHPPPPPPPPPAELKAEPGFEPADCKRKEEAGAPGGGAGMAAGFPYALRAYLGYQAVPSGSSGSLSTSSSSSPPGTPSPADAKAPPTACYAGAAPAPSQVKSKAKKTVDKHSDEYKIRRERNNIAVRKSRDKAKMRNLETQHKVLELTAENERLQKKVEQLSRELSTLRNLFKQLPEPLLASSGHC
Sequence of Transcription factor E2F1 (Homo sapiens) (Q01094 whole entry, looked up): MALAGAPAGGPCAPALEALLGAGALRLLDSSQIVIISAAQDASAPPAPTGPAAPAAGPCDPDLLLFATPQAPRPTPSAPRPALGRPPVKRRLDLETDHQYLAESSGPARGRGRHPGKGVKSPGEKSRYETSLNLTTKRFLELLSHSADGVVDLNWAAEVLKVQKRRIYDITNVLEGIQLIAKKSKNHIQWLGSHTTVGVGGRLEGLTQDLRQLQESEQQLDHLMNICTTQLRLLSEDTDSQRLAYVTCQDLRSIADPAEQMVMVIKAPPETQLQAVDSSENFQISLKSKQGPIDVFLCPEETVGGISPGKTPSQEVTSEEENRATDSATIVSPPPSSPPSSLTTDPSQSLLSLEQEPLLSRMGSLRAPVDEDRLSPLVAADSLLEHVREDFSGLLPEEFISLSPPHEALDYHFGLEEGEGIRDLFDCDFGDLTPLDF
Sequence of Transcription factor Sp1 (Homo sapiens) (P08047 whole entry, looked up): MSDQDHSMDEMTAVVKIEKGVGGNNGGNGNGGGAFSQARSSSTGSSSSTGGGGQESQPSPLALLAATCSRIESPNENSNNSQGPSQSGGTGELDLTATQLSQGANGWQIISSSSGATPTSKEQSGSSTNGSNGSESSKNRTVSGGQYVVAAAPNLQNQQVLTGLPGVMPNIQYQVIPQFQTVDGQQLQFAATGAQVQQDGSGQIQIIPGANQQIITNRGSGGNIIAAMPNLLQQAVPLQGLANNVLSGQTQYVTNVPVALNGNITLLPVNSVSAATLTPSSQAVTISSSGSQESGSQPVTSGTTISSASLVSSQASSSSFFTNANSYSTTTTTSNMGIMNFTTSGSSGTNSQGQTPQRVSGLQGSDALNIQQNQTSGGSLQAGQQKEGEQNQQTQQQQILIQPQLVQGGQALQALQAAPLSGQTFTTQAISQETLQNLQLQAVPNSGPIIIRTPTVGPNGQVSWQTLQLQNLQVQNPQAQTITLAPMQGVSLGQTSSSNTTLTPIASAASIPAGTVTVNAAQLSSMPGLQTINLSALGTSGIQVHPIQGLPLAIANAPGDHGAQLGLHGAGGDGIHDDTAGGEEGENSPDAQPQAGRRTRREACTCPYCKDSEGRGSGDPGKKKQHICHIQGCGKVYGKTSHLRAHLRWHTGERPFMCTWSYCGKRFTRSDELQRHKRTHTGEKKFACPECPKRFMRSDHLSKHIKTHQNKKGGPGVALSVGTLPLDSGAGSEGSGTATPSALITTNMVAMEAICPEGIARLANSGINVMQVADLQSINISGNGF
Sequence of Transcriptional activator Myb (Homo sapiens) (P10242 whole entry, looked up): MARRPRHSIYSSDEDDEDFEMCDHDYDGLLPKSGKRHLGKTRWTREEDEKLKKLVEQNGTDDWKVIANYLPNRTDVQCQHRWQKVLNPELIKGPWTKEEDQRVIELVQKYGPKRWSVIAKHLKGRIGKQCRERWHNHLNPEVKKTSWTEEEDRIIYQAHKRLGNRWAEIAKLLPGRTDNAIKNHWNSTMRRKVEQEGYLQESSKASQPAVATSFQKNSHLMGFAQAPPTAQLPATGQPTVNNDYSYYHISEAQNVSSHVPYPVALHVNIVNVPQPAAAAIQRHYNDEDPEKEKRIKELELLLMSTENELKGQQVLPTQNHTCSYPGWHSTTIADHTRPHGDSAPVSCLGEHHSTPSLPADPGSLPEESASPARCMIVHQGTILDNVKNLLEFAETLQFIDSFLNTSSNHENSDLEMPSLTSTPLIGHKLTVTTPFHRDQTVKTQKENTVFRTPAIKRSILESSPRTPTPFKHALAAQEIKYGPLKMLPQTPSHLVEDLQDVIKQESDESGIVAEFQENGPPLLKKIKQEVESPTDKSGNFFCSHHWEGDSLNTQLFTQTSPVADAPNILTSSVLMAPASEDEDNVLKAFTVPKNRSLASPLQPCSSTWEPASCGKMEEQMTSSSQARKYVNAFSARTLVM
Sequence of Myc proto-oncogene protein (Homo sapiens) (P01106 whole entry, looked up): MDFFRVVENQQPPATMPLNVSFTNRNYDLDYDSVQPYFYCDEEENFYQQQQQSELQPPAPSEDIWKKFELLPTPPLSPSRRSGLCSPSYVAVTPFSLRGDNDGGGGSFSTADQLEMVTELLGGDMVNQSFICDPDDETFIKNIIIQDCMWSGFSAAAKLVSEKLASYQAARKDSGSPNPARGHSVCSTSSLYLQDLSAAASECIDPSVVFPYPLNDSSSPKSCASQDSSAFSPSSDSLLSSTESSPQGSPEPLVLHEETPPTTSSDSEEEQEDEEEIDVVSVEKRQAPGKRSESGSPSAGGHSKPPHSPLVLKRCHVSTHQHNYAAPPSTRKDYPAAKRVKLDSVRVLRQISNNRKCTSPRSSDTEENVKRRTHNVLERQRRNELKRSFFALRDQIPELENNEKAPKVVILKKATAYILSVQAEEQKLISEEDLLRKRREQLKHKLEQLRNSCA
Sequence of X-box-binding protein 1 (Homo sapiens) (P17861 whole entry, looked up): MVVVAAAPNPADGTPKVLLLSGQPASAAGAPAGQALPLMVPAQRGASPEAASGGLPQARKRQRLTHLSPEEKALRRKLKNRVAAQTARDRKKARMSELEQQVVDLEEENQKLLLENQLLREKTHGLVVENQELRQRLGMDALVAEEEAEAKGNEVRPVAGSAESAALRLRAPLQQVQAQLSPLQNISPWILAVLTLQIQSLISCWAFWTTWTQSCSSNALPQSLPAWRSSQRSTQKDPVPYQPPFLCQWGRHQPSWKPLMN
Sequence of Signal transducer and activator of transcription 3 (Homo sapiens) (P40763 whole entry, looked up): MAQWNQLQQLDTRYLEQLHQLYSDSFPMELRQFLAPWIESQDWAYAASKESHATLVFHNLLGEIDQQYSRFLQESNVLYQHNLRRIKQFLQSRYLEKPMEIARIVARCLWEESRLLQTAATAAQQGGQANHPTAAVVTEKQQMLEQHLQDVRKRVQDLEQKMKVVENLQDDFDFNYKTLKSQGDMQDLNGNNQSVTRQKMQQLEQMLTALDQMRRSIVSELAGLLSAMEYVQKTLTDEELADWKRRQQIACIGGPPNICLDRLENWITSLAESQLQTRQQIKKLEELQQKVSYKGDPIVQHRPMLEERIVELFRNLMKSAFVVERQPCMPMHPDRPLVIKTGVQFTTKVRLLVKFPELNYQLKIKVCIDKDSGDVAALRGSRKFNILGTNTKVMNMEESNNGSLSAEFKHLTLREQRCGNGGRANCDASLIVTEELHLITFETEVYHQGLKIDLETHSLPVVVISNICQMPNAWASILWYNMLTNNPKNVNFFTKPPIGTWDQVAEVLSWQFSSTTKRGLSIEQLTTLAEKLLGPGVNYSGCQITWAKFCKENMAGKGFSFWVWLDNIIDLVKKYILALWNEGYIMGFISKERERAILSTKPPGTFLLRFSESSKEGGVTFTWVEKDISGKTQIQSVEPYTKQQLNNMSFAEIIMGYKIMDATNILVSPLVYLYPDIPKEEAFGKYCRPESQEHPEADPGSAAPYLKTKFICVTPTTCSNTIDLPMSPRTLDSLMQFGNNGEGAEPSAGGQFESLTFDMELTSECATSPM

The term AC50 denotes the concentration giving half of the maximal activity seen. For the compound `CC(C)(C)C(=O)CCl`, the outcome in assay [1], in assay [3], in assay [4], in assay [6], in [7] and in [8] was inactive. Besides, the outcome in [9], in assay [10], in assay [11], in assay [12], in assay [13] and in assay [14] was inactive. Further, the outcome in assay [15], in assay [16], in assay [17], in [18], in assay [19] and in [20] was inactive. For the same compound, the AC50 is 55.2 µM (active) in assay [2] and 45.2 µM (active) in assay [5].
As for `Cc1ccc(N(SC(F)(Cl)Cl)S(=O)(=O)N(C)C)cc1`, the outcome in assay [1], in [3], in [4], in [5], in [6] and in assay [9] was inactive. Further, the compound was classed as inactive in assay [10], in [13], in [14], in assay [16] and in assay [18]. Further, the AC50 in assay [2] is 15.2 µM (active); in assay [7], 11.1 µM (active); in [8], 14.7 µM (active); in assay [11], 18.5 µM (active); in assay [12] it was 18.8 µM (active); in assay [15], 16.6 µM (active). The AC50 in assay [17] was 17 µM (active); in [19], 20.3 µM (active); in assay [20], 17.7 µM (active).
With `c1ccc(Nc2ccc3ccccc3c2)cc1`, the outcome in [1], in assay [3], in [4], in assay [5], in [6] and in assay [7] was inactive. The outcome in assay [8], in assay [9], in [11], in [12], in [13] and in [14] was inactive. The compound was called inactive in [15], in assay [16], in assay [17], in assay [18], in assay [19] and in [20]. The results for the AC50 in assay [2] and in [10] were 20.6 µM (active) and 10.3 µM (active), respectively.
`N#CCNCC#N`: the result in assay [1], in assay [2], in assay [3], in assay [4], in [5] and in [6] was inactive. Also, the result in [7], in assay [8], in assay [9], in [10], in [11] and in assay [12] was inactive. For the same compound, the result in [13], in assay [14], in assay [15], in [16], in assay [17] and in [18] was inactive. For the same compound, the compound was classed as inactive in assay [19] and in assay [20].
Turning to `O=C(NC(=O)c1c(F)cccc1F)Nc1ccc(Oc2ccc(C(F)(F)F)cc2Cl)cc1F`, the outcome in assay [1], in assay [2], in [3], in assay [4], in assay [5] and in [6] was inactive. Moreover, the outcome in [7], in assay [9], in assay [11], in [12], in assay [13] and in [14] was inactive. The outcome in [15], in assay [16], in [17], in assay [18], in assay [19] and in assay [20] was inactive. Moreover, the AC50 in [8] is 26.3 µM (active); in assay [10], 3.15 µM (active).
`O=C(O)COc1ccccc1`: the result in [1], in [2], in assay [3], in assay [4], in assay [5] and in assay [6] was inactive. For the same compound, the compound was called inactive in assay [7], in [8], in assay [9], in [10], in [11] and in assay [12]. Moreover, the result in assay [13], in assay [14], in [15], in assay [16], in assay [17] and in [18] was inactive. Further, the call in [19] and in assay [20] was inactive.
Consider `CCOP(=O)(OCC)OCC`, for which the outcome in assay [1], in [2], in assay [3], in [4], in assay [5] and in assay [6] was inactive. The call in [7], in [8], in [9], in assay [10], in [11] and in assay [12] was inactive. The compound was called inactive in assay [13], in assay [14], in [15], in assay [16], in [17] and in assay [18]. For the same compound, the result in assay [19] and in [20] was inactive.
